Screening results (PubChem)
Tgondii IFNg: blocks Toxoplasma gondii growth in the presence of IFN-gamma | Toxoplasma gondii growth in IFN-gamma-treated host cells; hits give low values | activity change, negative = inhibition, % (test concentration not listed) | hit rate 3.8% among 69,000; in the data active means activity change below about -70%, passing the limit was not always enough;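 further: host cells are HeLa cells infected with Toxoplasma gondii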
Numbers without * were called inactive; ! = not confirmed by another sample. The full list was thinned out, with hits kept by preference.

CCN[C@H]1CN(CCCOC)S(=O)(=O)c2sc(S(N)(=O)=O)cc21 was read as Tgondii IFNg 13.
For COc1c(C)cc(C(=O)N2CC(N3CCCCC3C)C2)cc1C (stereo not given) the results were Tgondii IFNg 11.
For Cc1ccc(C(=O)Nc2ccc(-c3nc(Cn4nc(C)c(C)c4C)c(C)o3)cc2)cc1 the results were Tgondii IFNg -88*.
For Cc1ccsc1CN1C[C@@H]2OCC[C@@H]2[C@@H](C(=O)N2CCCC2)C1 the results were Tgondii IFNg -3.
For CCCC(=O)Nc1ccc2c(c1)C(=O)N(C)[C@H]1CC[C@@H](CC(=O)NCc3cccc(F)c3)O[C@@H]1CO2 the results were Tgondii IFNg 8.
Screening C=C[C@@H]1C[C@]1(NC(=O)[C@@H]1C[C@@H](Oc2ncc(OC)c3ccc(Cl)cc23)CN1C(=O)[C@@H](NC(=O)OC(C)(C)C)C(C)(C)C)C(=O)NS(=O)(=O)C1CC1 returned Tgondii IFNg -73*.
For NC(=O)CC1C(=O)NCCN1Cc1ccccc1C(F)(F)F (stereo not given) the results were Tgondii IFNg 4.
For Cc1onc(-c2ccc(Cl)cc2)c1-c1ccnc(SCC(=O)c2ccccc2)n1 the results were Tgondii IFNg -72*.
`CC(C)N(C)Cc1cn2c(n1)CN(Cc1ccc3c(c1)OCO3)CC2` gave Tgondii IFNg 3.
Screening Cc1ccc2c(c1)c(CNC(=O)c1cccc(C#CC(C)(C)O)c1)nn2C returned Tgondii IFNg -1.
Screening COc1ccc(-c2nccc(C(F)(F)F)n2)cn1 returned Tgondii IFNg 62.
Screening CO[C@H]1CN(C)C(=O)c2cc(NC(=O)c3cnccn3)ccc2OC[C@H](C)NC[C@@H]1C returned Tgondii IFNg 173.
Screening COCC(NC(=O)c1cc(NC(C)=O)ccc1Cl)c1ccccn1 (stereo not given) returned Tgondii IFNg 6.
For CCc1nc(OCC(=O)NCc2ccc(C)cc2)c2ccccc2n1 the results were Tgondii IFNg -5.
For CCCCCCn1c(=O)c2c(ncn2C)n(C)c1=O the results were Tgondii IFNg 16.
`COc1cccc(CNC(=O)Cn2ncc3c(N4CCCCCC4)ncnc32)c1` gave Tgondii IFNg -51.
NC(=O)c1ccccc1O was read as Tgondii IFNg 11.
Fc1cccc(CN2CCN(Cc3ccc(-c4ccccc4)nc3)CC2)c1 was read as Tgondii IFNg 0.
Cc1noc([C@H]2COC[C@@H]3CN(S(=O)(=O)CC(C)C)C[C@@H]32)n1 was read as Tgondii IFNg 0.
`COc1ccc(S(=O)(=O)CCNCc2cc(Cl)c3c(c2)OCCCO3)cc1` gave Tgondii IFNg -46.
For Cn1c(=O)c2[nH]cnc2n(C)c1=O the results were Tgondii IFNg 112.
CN(C)CC1(O)CCN(C(=O)c2cccc3nccnc23)C1 (stereo not given) was read as Tgondii IFNg -7.
Screening Cc1ccc(-c2nc(C)c(CCNC(=O)C3CCCCC3)s2)cc1 returned Tgondii IFNg inactive.
`CN(Cc1ncc[nH]1)c1nc(-c2cccnc2)nc2c1cnn2C` gave Tgondii IFNg -6.
`OC(Cn1c(=NC2CCCCC2)sc2ccccc21)c1ccccc1` (stereo not given) gave Tgondii IFNg -72*.
For CCn1c(-c2cc(NC(=O)c3cccnc3)n[nH]2)cc2c(OC)cccc21 the results were Tgondii IFNg -48.
For COc1cc(C(=O)NC(C)(C)CC(C)(C)C)cc(OC)c1OC the results were Tgondii IFNg -8.
For COC(=O)c1sccc1S(=O)(=O)Nc1ccc(Nc2ccccc2)cc1OC the results were Tgondii IFNg -1.
Screening CO[C@H]1CN(C)C(=O)c2cc(NC(=O)c3cccc(F)c3)ccc2OC[C@H](C)N(C)C[C@@H]1C returned Tgondii IFNg 87.
`CCCCCCCCCCCCCCCC[n+]1ccccc1` gave Tgondii IFNg -91*.
For O=C(NCc1nnc2n1CCCC2)c1cccc(C2CCNC2)c1 (stereo not given) the results were Tgondii IFNg 5.
Screening CCC(=O)O[C@@]1(C(=O)CCl)[C@@H](C)C[C@H]2[C@@H]3C[C@H](F)C4=CC(=O)C=C[C@]4(C)[C@]3(F)[C@H](O)C[C@@]21C returned Tgondii IFNg 3.
`COc1ccc(-c2nccn2CCc2c(C)n[nH]c2C)c(OC)c1` gave Tgondii IFNg 2.
OCCNCCCOc1cccc(Cl)c1Cl was read as Tgondii IFNg 12.
Screening CC(=O)c1sc(N/N=C2\CC3CC2C(C)C3(C)C)nc1C (stereo not given) returned Tgondii IFNg 45.
Cc1c(-c2ccccc2)n[nH]c1C(=O)N1CCC(c2ccccc2C(=O)O)C1 (stereo not given) was read as Tgondii IFNg -6.
Screening C[C@]12CC[C@@H]3c4ccc(O)cc4CC[C@H]3[C@@H]1CCC2=O returned Tgondii IFNg -77*!.
Screening CCN1C(=O)CCc2cc(NC(=O)c3ccc(C)cc3)ccc21 returned Tgondii IFNg -16.
C=CCn1c2ccccc2n2cc(C)nc12 was read as Tgondii IFNg 7.
`CN(CCNC1CCN(Cc2ccccc2)CC1)S(C)(=O)=O` gave Tgondii IFNg -9.
Cc1cnn(Cc2nc(-c3ccc(NC(=O)c4cccs4)cc3)oc2C)c1 was read as Tgondii IFNg -76*.
For O=C1N(Cc2ccccn2)C(=O)C2(CCN(CC3CC=CCC3)CC2)N1Cc1ccccc1 (stereo not given) the results were Tgondii IFNg -3.
For Cn1ncc(Cl)c1-c1cc(C(=O)N[C@H](CN)Cc2ccc(F)c(F)c2)oc1Cl the results were Tgondii IFNg -81*.
